The text below walks through data of PubChem BioAssay (EPA / NIEHS).

A short description of assay [1]: ATG_CRE_CIS: Attagene CIS-FACTORIAL HepG2 Assay for human cAMP Responsive Element (CRE) binding protein 3 (AID 2282926). The note with it: HepG2 CRE cis-reporter, Attagene multiplexed mRNA; actives raise or lower the signal. Put shortly:
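Capillary electrophoresis of 6-FAM-labelled, HpaI-digested PCR products quantified reporter transcripts. These came from HepG2 transiently transfected with cis-element reporters and exposed to test chemicals for 24 hours, with DMSO defining baseline activity.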

Assay [2] deals with CCAAT/enhancer-binding protein beta (Homo sapiens) (UniProt P17676). The experiment in a line: ATG_C_EBP_CIS: Attagene CIS-FACTORIAL HepG2 Assay for human CCAAT/Enhancer Binding Protein (C/EBP) beta (AID 2282927). The note with it: HepG2 Attagene cis-factorial transcription factor reporter; actives raise or lower the signal. Put shortly: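 Endogenous transcription factor activity in human liver HepG2 cells is inferred from induction of a CEBPB-linked reporter mRNA. Exposure lasts 24 h; activity is fitted in both directions relative to DMSO.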
Sequence of CCAAT/enhancer-binding protein beta (Homo sapiens) (P17676 whole entry, looked up): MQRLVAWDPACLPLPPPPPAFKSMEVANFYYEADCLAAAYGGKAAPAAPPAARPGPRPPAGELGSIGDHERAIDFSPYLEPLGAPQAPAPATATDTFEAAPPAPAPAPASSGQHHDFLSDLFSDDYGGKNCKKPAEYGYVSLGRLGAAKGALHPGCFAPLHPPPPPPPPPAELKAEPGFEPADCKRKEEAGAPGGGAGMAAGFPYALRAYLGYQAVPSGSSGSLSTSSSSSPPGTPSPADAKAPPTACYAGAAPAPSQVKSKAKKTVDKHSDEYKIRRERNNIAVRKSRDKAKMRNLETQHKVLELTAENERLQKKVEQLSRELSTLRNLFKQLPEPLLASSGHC

Assay [3] is described as follows: ATG_CMV_CIS: Attagene CIS-FACTORIAL HepG2 Assay for human CMV (Internal Marker) (AID 2282928).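 Further: endpoint acts as a background internal control marker rather than a target.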 The following applies: HepG2 CMV promoter reporter, transcription factor profiling; actives raise or lower the signal. Put shortly: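 Readout: fluorescent reporter cDNA fragments separated by capillary electrophoresis after RT-PCR and HpaI cut. Cells: HepG2 carrying transfected cis-promoter reporter constructs, dosed 24 h. Endpoint serves as background internal-marker control, fit bidirectionally versus DMSO.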

The nature of assay [4]: ATG_DR4_LXR_CIS: Attagene CIS-FACTORIAL HepG2 Assay for human Liver X Receptor (LXR), DR4 submotif (AID 2282929). The following applies: HepG2 Attagene DR4 cis-reporter, mRNA transcription; actives raise or lower the signal. In a few lines: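 Readout: reporter transcript fluorescence after RT-PCR and capillary electrophoresis, fitted bidirectionally against DMSO controls. Human HepG2 liver cells carried transiently transfected multiplexed reporter constructs; endogenous transcription factor activity measured 24 h post-dosing.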

The target in assay [5] is Aryl hydrocarbon receptor (Homo sapiens) (UniProt P35869). As to the kind of experiment: ATG_Ahr_CIS: Attagene CIS-FACTORIAL HepG2 Assay for human Aryl Hydrocarbon Receptor (Ahr) (AID 2282930). The following applies: HepG2 AhR cis-factorial reporter transcription; actives raise or lower the signal. Put shortly:
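Transient MRTU transfection of HepG2 → 24 h compound exposure → total RNA, oligo(dT) RT → PCR, 6-FAM extension, HpaI cut → CE fluorescence. DMSO = baseline; bidirectional curve fit.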

Assay [6] is described as follows: ATG_AP_1_CIS: Attagene CIS-FACTORIAL HepG2 Assay for human Activator Protein 1 (AP-1) (AID 2282931). The note with it: HepG2 Attagene cis-factorial AP-1 reporter mRNA; actives raise or lower the signal. In a few lines: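 Reporter transcripts were measured 24 h after dosing by RT-PCR and capillary electrophoresis of fluorescent fragments. Cells: HepG2 carrying transfected cis-regulated reporter constructs reading endogenous factor activity. Gain or loss fitted against DMSO.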

Assay [7] is described as follows: ATG_AP_2_CIS: Attagene CIS-FACTORIAL HepG2 Assay for human Activator Protein 2 (AP-2) (AID 2282932). The note with it: HepG2 AP-2 cis-reporter, Attagene transcription factor profiling; actives raise or lower the signal. In a few lines: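 Transiently transfected HepG2 cells are exposed to chemical for 24 h. Reporter transcripts are then measured as fluorescence following RT-PCR and capillary separation, and gain- or loss-of-signal is fitted relative to DMSO.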

Assay [8] in a line: ATG_BRE_CIS: Attagene CIS-FACTORIAL HepG2 Assay for human Bone Morphogenetic Protein (BMP) Response Element (BRE) (AID 2282933). The note with it: HepG2 BMP response element reporter, Attagene transcription factor profiling; actives raise or lower the signal. In a few lines: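 Endogenous transcription factor activity at a BMP response element was monitored in transfected HepG2 cells 24 h after dosing. Fluorescent RT-PCR products were resolved by capillary electrophoresis, and activity was fitted in both directions versus DMSO.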

Assay [9] deals with Retinoic acid receptor alpha (Homo sapiens) (UniProt P10276). As to the kind of experiment: ATG_DR5_RAR_CIS: Attagene CIS-FACTORIAL HepG2 Assay for human Retinoic Acid Receptor Alpha (RARE), DR5 submotif (AID 2282934).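 On AC50: reporter responds to endogenous RAR alpha beta and gamma in HepG2 not RARA alone.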 The note with it: HepG2 Attagene cis-factorial RARE DR5 reporter, mRNA; actives raise or lower the signal. In a few lines:
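Transient MRTU transfection of HepG2; 24 h compound treatment; TriZol RNA, oligo(dT) RT, PCR, FAM labelling, capillary electrophoresis. Bidirectional fit vs DMSO. Endogenous TF activity at DR5 RARE.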

Assay [10] has as its target Transcription factor E2F1 (Homo sapiens) (UniProt Q01094). The experiment in a line: ATG_E2F_CIS: Attagene CIS-FACTORIAL HepG2 Assay for human E2F Transcription Factor 1 (AID 2282935). The following applies: HepG2 Attagene cis-reporter, E2F reporter RNA transcripts; actives raise or lower the signal. Put shortly:
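Fluorescent RT-PCR products, digested with HpaI for 2 h at 37 C, are separated by capillary electrophoresis. Source RNA comes from transfected HepG2 cultures treated for 24 h.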

Assay [11] is described as follows: ATG_M_61_CIS: Attagene CIS-FACTORIAL HepG2 Assay for M61 Transcription Factor (Internal Marker) (AID 2282937). The following applies: HepG2 Attagene CIS-FACTORIAL M61 internal marker reporter; actives raise or lower the signal. Put shortly: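 Readout: fluorescent reporter mRNA fragments resolved by capillary electrophoresis after RT-PCR. Transiently transfected human HepG2 cells carried MRTU constructs reporting endogenous TF activity; 24 h chemical exposure; gain or loss of signal fitted relative to DMSO.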

A short description of assay [12]: ATG_EGR_CIS: Attagene CIS-FACTORIAL HepG2 Assay for human Early Growth Response 1 (EGR1) (AID 2282938). The note with it: HepG2 Attagene CIS-FACTORIAL EGR reporter mRNA; actives raise or lower the signal. In a few lines: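 Read-out: fluorescent reporter-mRNA fragments resolved by capillary electrophoresis after RT-PCR, 24 h post-dose in transiently transfected HepG2. Endogenous transcription-factor activity reported via cis-element-regulated reporter units; gain or loss fitted relative to DMSO.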

Assay [13] in a line: ATG_M_19_CIS: Attagene CIS-FACTORIAL HepG2 Assay for M19 Transcription Factor (Internal Marker) (AID 2282939). The following applies: HepG2 Attagene CIS-FACTORIAL M19 internal marker reporter; actives raise or lower the signal. Put shortly:
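Background-control endpoint from a multiplexed HepG2 reporter panel. Cells carrying cis-regulated reporter constructs are treated 24 h, then reporter transcripts are amplified, fluorescently labelled and sized by capillary electrophoresis. DMSO defines baseline.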

Assay [14] in a line: ATG_ERE_CIS: Attagene CIS-FACTORIAL HepG2 Assay for Estrogen Response Element (ERE) (AID 2282940). The note with it: HepG2 ERE cis-reporter, Attagene RNA transcript; actives raise or lower the signal. Put shortly: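 Cells used were human hepatoma HepG2, transfected with multiple reporter transcription units under cis-regulatory promoters. Reporter mRNA, read 24 h post-dosing via fluorescent RT-PCR products on capillary electrophoresis, was fitted bidirectionally relative to DMSO.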

Assay [15] is described as follows: ATG_Ets_CIS: Attagene CIS-FACTORIAL HepG2 Assay for human Erythroblast Transformation Specific (ETS) (AID 2282941). The following applies: HepG2 ETS cis-reporter transcription, actives raise or lower the signal. Put shortly: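 RT-PCR/capillary electrophoresis fluorescence read-out of reporter mRNA; HepG2 transient multi-reporter transfection; 24 h compound exposure; gain or loss of signal fitted bidirectionally relative to DMSO.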

Assay [16] concerns the target Hepatocyte nuclear factor 3-beta (Homo sapiens) (UniProt Q9Y261). As to the kind of experiment: ATG_FoxA2_CIS: Attagene CIS-FACTORIAL HepG2 Assay for human Forkhead box A2 (FOXA2) (AID 2282942). The note with it: HepG2 cis-reporter transcription factor activity, 24 h; actives raise or lower the signal. In a few lines:
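Readout: fluorescent reporter transcripts resolved by capillary electrophoresis after RT-PCR. Transiently transfected HepG2, 24 h compound exposure, endogenous TF activity at cis promoter elements. Gain or loss of signal fitted relative to DMSO.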

Assay [17] is described as follows: ATG_GATA_CIS: Attagene CIS-FACTORIAL HepG2 Assay for human GATA Binding Protein (AID 2282944). The following applies: HepG2 GATA cis-element reporter, Attagene multiplex mRNA; actives raise or lower the signal. In a few lines:
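Endogenous transcription factor activity was captured through cis-promoter-driven reporters in transfected HepG2 cells. After 24 h exposure, reporter transcripts were quantified by RT-PCR with fluorescent capillary electrophoresis, and responses fitted both directions against DMSO.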

Assay [18] can be described thus: ATG_GLI_CIS: Attagene CIS-FACTORIAL HepG2 Assay for human Zinc Finger Protein GLI1 (AID 2282945). The note with it: HepG2, Attagene cis-factorial reporter mRNA, GLI element; actives raise or lower the signal. In a few lines:
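Bidirectional curve fits relative to DMSO, using reporter mRNA levels from RT-PCR plus capillary electrophoresis. Cells were HepG2 transiently carrying cis-regulated reporter constructs, harvested 24 h after dosing.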

The nature of assay [19]: ATG_E_Box_CIS: Attagene CIS-FACTORIAL HepG2 Assay for human Enhancer Box (E-box) (AID 2282936). The note with it: HepG2 E-box cis-reporter transcription, actives raise or lower the signal. In a few lines: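 Fluorescent reporter fragments separated by capillary electrophoresis gave the signal; mRNA came from HepG2 cells transfected with cis-element reporters and treated 24 h. Curves fitted bidirectionally relative to DMSO controls.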

Assay [20] is described as follows: ATG_FoxO_CIS: Attagene CIS-FACTORIAL HepG2 Assay for human Forkhead box O (FoxO) (AID 2282943). The note with it: HepG2 Attagene cis-reporter, FoxO element, mRNA; actives raise or lower the signal. In a few lines: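 HepG2, transient MRTU transfection (cis element, endogenous TFs). Dose 24 h. TriZol RNA → oligo(dT) RT → PCR → 6-FAM primer extension → HpaI cut → CE. Gain/loss vs DMSO.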

More than one record can exist for a structure, and the calls need not agree. Calls of active or inactive are those of the source. How the source made its calls: active means hit-call score of the fitted dose curve at least 0.9, where 1 is the maximum; inactive means score below 0.9.

Sequence of Hepatocyte nuclear factor 3-beta (Homo sapiens) (Q9Y261 whole entry, looked up): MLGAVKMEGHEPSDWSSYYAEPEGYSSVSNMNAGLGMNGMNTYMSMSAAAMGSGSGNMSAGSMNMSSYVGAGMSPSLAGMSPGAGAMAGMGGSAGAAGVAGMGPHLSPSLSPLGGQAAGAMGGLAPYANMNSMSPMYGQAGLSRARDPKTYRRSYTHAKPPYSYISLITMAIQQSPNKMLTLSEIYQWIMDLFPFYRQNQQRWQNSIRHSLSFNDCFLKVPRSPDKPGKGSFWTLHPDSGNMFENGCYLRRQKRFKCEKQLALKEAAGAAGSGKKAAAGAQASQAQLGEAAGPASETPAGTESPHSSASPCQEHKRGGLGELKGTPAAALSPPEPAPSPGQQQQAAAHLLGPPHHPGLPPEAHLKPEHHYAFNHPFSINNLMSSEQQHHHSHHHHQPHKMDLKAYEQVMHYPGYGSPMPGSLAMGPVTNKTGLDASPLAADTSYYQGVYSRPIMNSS
Sequence of Transcription factor E2F1 (Homo sapiens) (Q01094 whole entry, looked up): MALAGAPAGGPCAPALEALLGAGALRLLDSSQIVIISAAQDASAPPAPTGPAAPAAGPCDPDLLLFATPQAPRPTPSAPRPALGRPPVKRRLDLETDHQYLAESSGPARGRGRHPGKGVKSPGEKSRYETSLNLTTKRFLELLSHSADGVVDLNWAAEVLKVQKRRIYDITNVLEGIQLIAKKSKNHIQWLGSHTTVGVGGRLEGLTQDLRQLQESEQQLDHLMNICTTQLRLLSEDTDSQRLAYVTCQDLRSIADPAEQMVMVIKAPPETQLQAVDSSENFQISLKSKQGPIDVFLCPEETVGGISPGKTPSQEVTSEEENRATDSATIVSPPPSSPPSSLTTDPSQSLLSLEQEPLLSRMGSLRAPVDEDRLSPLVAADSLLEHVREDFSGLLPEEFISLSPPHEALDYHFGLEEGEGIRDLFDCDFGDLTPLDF
Sequence of Retinoic acid receptor alpha (Homo sapiens) (P10276 whole entry, looked up): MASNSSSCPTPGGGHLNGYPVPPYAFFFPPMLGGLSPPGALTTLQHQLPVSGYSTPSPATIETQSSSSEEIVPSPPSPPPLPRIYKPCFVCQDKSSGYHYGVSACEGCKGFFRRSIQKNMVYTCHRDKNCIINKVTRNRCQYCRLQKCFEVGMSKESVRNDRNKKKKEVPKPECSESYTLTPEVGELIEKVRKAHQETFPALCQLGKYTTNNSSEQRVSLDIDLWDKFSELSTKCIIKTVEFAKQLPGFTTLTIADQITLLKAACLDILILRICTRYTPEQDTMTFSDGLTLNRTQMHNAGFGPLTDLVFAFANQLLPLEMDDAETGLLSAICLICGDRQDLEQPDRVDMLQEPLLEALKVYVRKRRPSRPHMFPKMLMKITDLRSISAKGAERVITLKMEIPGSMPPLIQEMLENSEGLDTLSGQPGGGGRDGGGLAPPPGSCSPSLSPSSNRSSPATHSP
Sequence of Aryl hydrocarbon receptor (Homo sapiens) (P35869 whole entry, looked up): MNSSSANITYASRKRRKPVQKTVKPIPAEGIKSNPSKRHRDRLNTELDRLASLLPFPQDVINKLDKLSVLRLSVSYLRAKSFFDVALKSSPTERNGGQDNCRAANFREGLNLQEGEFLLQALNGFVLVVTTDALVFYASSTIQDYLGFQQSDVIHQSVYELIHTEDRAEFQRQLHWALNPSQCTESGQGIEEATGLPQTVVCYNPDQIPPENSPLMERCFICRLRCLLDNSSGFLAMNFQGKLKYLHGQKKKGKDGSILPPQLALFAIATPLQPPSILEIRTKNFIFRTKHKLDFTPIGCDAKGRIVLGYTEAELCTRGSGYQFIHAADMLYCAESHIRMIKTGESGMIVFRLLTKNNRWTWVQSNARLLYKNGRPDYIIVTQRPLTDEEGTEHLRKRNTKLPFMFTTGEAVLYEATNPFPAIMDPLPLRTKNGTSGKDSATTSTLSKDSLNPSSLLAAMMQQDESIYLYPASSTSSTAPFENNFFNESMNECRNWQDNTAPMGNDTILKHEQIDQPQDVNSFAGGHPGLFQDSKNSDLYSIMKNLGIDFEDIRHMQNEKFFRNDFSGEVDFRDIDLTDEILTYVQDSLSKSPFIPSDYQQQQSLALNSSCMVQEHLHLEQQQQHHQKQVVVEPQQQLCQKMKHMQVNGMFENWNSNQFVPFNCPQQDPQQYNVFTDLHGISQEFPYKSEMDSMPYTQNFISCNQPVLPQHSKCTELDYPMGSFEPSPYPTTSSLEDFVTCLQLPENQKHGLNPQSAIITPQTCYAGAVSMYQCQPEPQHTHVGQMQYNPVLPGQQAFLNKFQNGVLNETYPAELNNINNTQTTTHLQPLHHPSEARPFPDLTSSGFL

As to `Cc1cc2c(cc1C(F)(F)F)N(C(=O)Nc1ccc(Oc3cccnc3C)nc1)CC2`, the call in assay [1], in assay [2], in assay [3], in assay [4], in [5] and in [6] was inactive. Further, the molecule was called inactive in assay [7], in assay [8], in assay [10], in assay [11], in assay [12] and in [13]. The outcome in assay [14], in assay [15], in assay [16], in assay [17] and in assay [18] was inactive. In addition, the AC50 in assay [9] was 0.967 µM (active).
With `OCCO`, the outcome in assay [1], in assay [2], in [3], in assay [4], in assay [5] and in [6] was inactive. Moreover, the call in assay [7], in [8], in assay [9], in assay [10], in assay [19] and in assay [11] was inactive. The result in assay [12], in assay [13], in [14], in assay [15], in assay [16] and in [17] was inactive. The molecule was called inactive in assay [18].
In the case of `CCCCCCCCOC(=O)c1cc(O)c(O)c(O)c1`, the result in assay [1], in assay [2], in assay [3], in assay [4], in assay [5] and in assay [7] was inactive. For the same molecule, the result in assay [8], in assay [9], in assay [10], in assay [11], in [12] and in assay [13] was inactive. Besides, the result in assay [14], in assay [15], in [16], in assay [17] and in [18] was inactive. For the same molecule, in assay [6], the AC50 was 6.37 µM (active).
Regarding `C[C@]12CC[C@@H]3c4ccc(O)cc4CC[C@H]3[C@@H]1CCC2=O`, the result in assay [1], in assay [2], in [3], in assay [4], in [6] and in assay [7] was inactive. The outcome in assay [8], in assay [10], in assay [19], in assay [11], in assay [12] and in assay [13] was inactive. The molecule was called inactive in assay [15], in [16], in [20], in [17] and in [18]. In [6], the AC50 was 24.5 µM (active).
